Source: PubChem (National Center for Advancing Translational Sciences (NCATS))
Most compounds without a hit are left out; they make up all but 3.1% or so of the library.
Tau FP inhib: blocks human tau fibril formation measured by polarization; Potency, µM (highest dose often 57.7 µM), for the others: at the top dose activity, negative = inhibition, usual class: inhibitors; 0.39% of 280,000 active; K18 P301L tau heparin fibrillization, Alexa594 FP, 6 h; P10636; note: nearly all actives have a fitted effect of over 55% in size
Target sequence (P10636 561-689 P618L limits assumed): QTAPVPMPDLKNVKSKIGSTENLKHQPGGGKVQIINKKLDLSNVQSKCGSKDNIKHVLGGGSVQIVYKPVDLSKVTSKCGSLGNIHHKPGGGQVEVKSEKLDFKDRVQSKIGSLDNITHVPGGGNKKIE
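Read-out: fluorescence polarization of Alexa 594-labeled tau (0.24 uM), 555 nm excitation, 632 nm emission. Mixtures held 15 uM unlabeled K18 P301L, compound and 20 uM heparin, pH 7 acetate buffer, incubated 6 hr at 37 C.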
Tau fluor counter: counter-screen for tau fibril formation inhibitors. tau K18 P301L Alexa594 fluorescence, heparin fibrillization. Potency, µM (doses to about 57.7 µM), for the others: at the top dose activity change, negative = decrease. 0.93% of 280,000 active. AID 1463; note: nearly all actives have a fitted effect of over 55% in size
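Human tau K18 P301L (15 uM unlabeled, 0.24 uM Alexa 594-labeled) in 100 mM sodium acetate pH 7 with 20 uM heparin, 6 hr at 37 C. ThT 30 uM added, 1 hr ambient; Alexa 594 FP and total fluorescence read at 555/632 nm.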
TRb-SRC2 inh: inhibitors of human thyroid hormone receptor beta-SRC2 interaction; 0.065% of 280,000 active; TRbeta-SRC2 peptide binding, fluorescence polarization; receptor liganded with 1 µM T3; AID 1469; Potency, µM (highest dose often 106 µM), without a hit: top-dose activity change, negative = inhibition, usual class: inhibitors; P10828;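 note: plate controls were bound peptide for no effect and peptide without receptor for full effect; nearly all actives have a fitted effect of over 50% in size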
Target sequence (P10828 whole entry, looked up): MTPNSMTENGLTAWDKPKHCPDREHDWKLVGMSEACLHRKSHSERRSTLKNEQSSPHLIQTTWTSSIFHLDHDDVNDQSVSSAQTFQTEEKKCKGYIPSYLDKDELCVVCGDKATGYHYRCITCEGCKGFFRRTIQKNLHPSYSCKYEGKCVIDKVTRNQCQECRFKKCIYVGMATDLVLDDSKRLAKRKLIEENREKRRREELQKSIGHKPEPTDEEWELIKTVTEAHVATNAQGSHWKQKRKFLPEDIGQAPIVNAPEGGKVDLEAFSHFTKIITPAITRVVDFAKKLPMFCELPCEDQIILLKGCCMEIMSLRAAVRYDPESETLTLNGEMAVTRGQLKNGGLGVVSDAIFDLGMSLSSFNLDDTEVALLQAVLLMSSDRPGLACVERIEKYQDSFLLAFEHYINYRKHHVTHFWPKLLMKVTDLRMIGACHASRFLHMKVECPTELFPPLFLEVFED
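Quantitative HTS by FP: 0.6 uM TRb LBD, 20 nM labeled SRC2 20-mer, 1 uM T3, 5% DMSO; 5 hr ambient incubation; % activity per concentration and potencies from concentration series.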
TR SRC2 fluor cs: Texas Red fluorescence interference in TRb-SRC2 counter-screen; TRb/SRC2 Texas Red total fluorescence interference; Potency, µM (highest dose often 106 µM), for the others: top-dose fluorescence change, negative = quenching; 0.29% of 280,000 active; active = well fitted curve in either direction with a large enough effect; inconclusive = small, poorly fitted or top-dose-only effect
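Human TRβ ligand-binding domain (0.6 uM) and Texas Red SRC2 peptide (20 nM) in Tris buffer with 1 uM T3 and 5% DMSO were incubated with pinned compound for 5 hr at ambient temperature. Total fluorescence was computed as S + 2P (555/632 nm).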
Tau ThT inhib: tau fibrillization inhibition (ThT binding); Potency, µM (highest dose often 57.4 µM), inactives show at the highest dose activity, negative = inhibition, actives largely listed as inhibitors; 2.1% of 270,000 active; P10636; recombinant tau K18 P301L, heparin-induced fibrillization, ThT fluorescence; AID 1460; note: nearly all actives have a fitted effect of over 55% in size
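Using a mix of unlabeled (15 uM) and Alexa 594-labeled (0.24 uM) tau K18 P301L, heparin-triggered fibrillization over 6 hr at 37 C was scored by ThT fluorescence.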
Numbers without * were called inactive; ? = inconclusive; . = no result shown; [ ] = another dose, or the depositor's remark. Unless noted, calls come from the whole dose curve; as a rule, active = well fitted curve in the direction sought with a large enough effect; inconclusive = small, poorly fitted or top-dose-only effect, or another doubt; inactive = no such curve, though single readings can be large; an effect the other way counts as inactive or inconclusive. Unless noted, % is set by controls: 0 for no effect and ±100 for the full control effect; potency is the fitted concentration of half-maximal effect.

SMILES | Tau FP inhib | Tau fluor counter | TRb-SRC2 inh | TR SRC2 fluor cs | Tau ThT inhib
COC(=O)c1c(-c2cccs2)csc1NC(=O)COc1ccccc1 | ? | ? | 5% | 6% | 20µM*
C=CCNC(=S)N1CCN(c2ccc([N+](=O)[O-])cc2)CC1 | 1% | -10% | -1% | -6% | 13µM*
Cc1ccccc1OCc1ccc(-c2nc(C#N)c(N3CCN(c4ccccc4)CC3)o2)o1 | -3% | -19% | -14% | 4µM*[quencher] | -5%
COc1ccc(/C=C/C(=O)C2C(=O)C=C(C)OC2=O)cc1O (configuration not stated) | -2% | ? | 10% | -3% | 25µM*
CCCCn1c(N)c(-c2nc3ccccc3s2)c2c([N+](=O)[O-])nn(C)c(=O)c21 | 8% | ? | 6% | 0% | 14µM*
CC(C)N(C)CCOC(=O)/C=C/c1ccccc1 | -4% | 6% | 11%[53 µM] | -1%[53 µM] | 3%
Cc1cc(C)n(CCc2nc(-c3ccco3)cs2)n1 | ? | -22% | 7% | -2% | 35µM*
Nc1c(C(=O)N/N=C/c2ccc(Cl)cc2)cnn1-c1ccccc1 | -2% | -2% | 0% | -2% | 0%
CC(C)c1ccc(NS(=O)(=O)c2ccc3nc(-c4ccccc4)[nH]c3c2)cc1 | 10µM* | ? | 7% | 1% | ?
O=C(NNc1c2ccccc2nc2ccccc12)c1ccc(O)cc1 | 2% | ? | -6% | 0% | ?
Oc1ccc2ccccc2c1/C=N/Nc1nnc(-c2ncc[nH]2)c2ccccc12 | ? | 8.9µM*[quencher] | 11% | -3% | 4µM*
CCc1ccccc1NC(=O)Nc1ccc(F)cc1 | 1% | -9% | 3% | -1% | -7%
N#CCCN1CCN(C(=S)c2ccc(-c3ccc(Cl)cc3)o2)CC1 | 5% | -23% | -2% | -3% | 20µM*
Cc1cc(C)c(NS(=O)(=O)c2ccc(-c3coc(C)n3)cc2)c(C)c1 | 3% | -3% | 2% | 0% | 6%
CCCc1ccc(-c2c(C)sc(N)c2C#N)cc1 | ? | 16µM*[quencher] | -6% | -5% | ?
COc1ccc(NC(=O)C2CCN(S(=O)(=O)c3c(C)noc3/C=C/c3ccco3)CC2)cc1 | -18% | ? | 14% | -9% | -9%
CC(C)(C)NC(=O)/C=C/c1cccc(C(F)(F)F)c1 | 1% | -8% | 5% | -1% | -5%
Cc1ccc(C)c(NC(=O)Cn2c(=O)n(CC(=O)NCCc3ccccc3)c(=O)c3ccccc32)c1 | -10% | 4% | -7% | 0% | 12%
N#C/C(=C\c1ccc(N2CCOCC2)o1)C(=O)NCCc1ccccc1 | 11% | -27% | -9% | -1% | 8.9µM*
O=C(/C=C/c1ccc(-c2ccccc2[N+](=O)[O-])o1)c1ccccc1 | 5% | ? | 2% | 4% | 18µM*
COc1ccc2nc(N)sc2c1 | -2% | 0% | -5%[201 µM] | -6%[201 µM] | -9%
CCOC(=O)c1sc(NC(=O)c2cccs2)cc1C | -8% | -27% | 2% | -5% | -11%
Cc1ccc(Cl)c2sc(NC(=O)CS(=O)(=O)c3ccc(Cl)cc3)nc12 | 11µM* | ? | -7% | 0% | 1%
COc1cccc(-c2nn(-c3ccccc3)cc2C(=O)Nc2nccs2)c1 | 28µM* | ? | 3% | -5% | -10%
CCOc1ccc(-c2nc(CSCC(=O)NCCc3ccccc3)c(C)o2)cc1 | 6% | -5% | 1% | 0% | ?
SMILES | Tau FP inhib | Tau fluor counter | TRb-SRC2 inh | TR SRC2 fluor cs | Tau ThT inhib
Cc1cc(C)cc(Nc2cc(C(=O)NCc3ccccc3)c3ccccc3n2)c1 | ? | 3.5µM*[quencher] | 6% | -1% | -13%
O=C(CCCc1c[nH]c2ccccc12)Nc1ccc2ccccc2c1 | ? | 8.9µM*[quencher] | 0% | -3% | ?
CC1=CC(=NOC(=O)/C=C/c2ccccc2)C=C(C)C1=O | ? | -28% | 8% | 1% | 22µM*
CC1CC(C)CN(C(=O)c2ccc3c(c2NCCO)C(=O)c2ccccc2C3=O)C1 (configuration not stated) | 10% | ? | 6% | 17% | 18µM*
O=C1CC(c2ccco2)CC(O)=C1C=Nc1cc(Cl)ccc1Cl (configuration not stated) | ? | -18% | 8%[53 µM] | -5%[53 µM] | 22µM*
CCOC(=O)c1c(N)sc(C)c1-c1ccccc1 | ? | ? | -7% | -4% | -7%
COC(=O)C1CCC(C(=O)OC)CC1 (configuration not stated) | . | . | 2%[201 µM] | 3%[201 µM] | .
CCc1c(C)nc2nncn2c1Nc1ccc(C)c(F)c1 | -2% | 2% | -6% | 0% | -2%
C/C(CC(=O)N1CCN(C=O)CC1)=N\NC(=O)c1cc2ccccc2cc1O | ? | ? | 30% | 45µM*[quencher] | 25µM*
Cc1ccc(CNc2ncnc3c2nc2n3CCCC2)cc1 | -5% | 2% | -3% | -6% | 3%
Cc1c(CBr)[n+](=O)c2c(n1[O-])C(Br)CCC2Br (configuration not stated) | ? | -28% | 0% | -1% | 25µM*
CCCc1ccc(Oc2c(-c3ccc(O)c(C)c3O)n[nH]c2C)cc1 | ? | 13µM*[quencher] | 5% | 1% | 28µM*
O=C(CCNc1ccc(F)cc1)c1cccc([N+](=O)[O-])c1 | 9% | 16µM*[quencher] | 0% | -1% | ?
Cc1cc(C)cc(OCCSc2nc3ccc(NC(=O)c4cccs4)cc3s2)c1 | 7.1µM* | ? | 10% | -20% | 7%
Cc1ccnc(SCC(=O)c2cccc([N+](=O)[O-])c2)n1 | -3% | -13% | 4% | -3% | -10%
CCN(CC)S(=O)(=O)c1cc([N+](=O)[O-])ccc1NNC(=O)Nc1ccc(Cl)c(Cl)c1 | ? | 7.1µM*[quencher] | -21% | 0% | -22%
COc1cccc(-c2nc(SCC(=O)Nc3ccc4c(c3)OCO4)c(-c3ccccc3)[nH]2)c1 | -6% | 7.9µM*[quencher] | -6% | -1% | ?
CC(=O)/C=C(\C)N=Nc1c(O)[nH]c2ccccc12 | -4% | -11% | -1% | -3% | 7.9µM*
COC(=O)C1=C(C(=O)OC)[C@@H]2N(C)c3ccccc3[C@@]23C[C@@H](C(=O)OC)N(S(=O)(=O)c2ccc(C(F)(F)F)cc2)C3=N1 | 3%[11.6 µM] | -20%[11.6 µM] | 6%[11.2 µM] | 1%[11.2 µM] | -4%[11.5 µM]
CCOc1cc(/C=C2\SC(=O)N(CC(=O)Nc3ccccc3F)C2=O)cc([N+](=O)[O-])c1O | 5% | ? | -1% | -3% | 7.9µM*
CC(C)(C)C1CCc2c(sc3nc(-c4cc5ccccc5oc4=O)[nH]c(=O)c23)C1 (configuration not stated) | 2% | -6% | -8% | 4% | -5%
CC1=C(C)/C(=N/OC(=O)c2cccc([N+](=O)[O-])c2)C=CC1=O | -8% | -18% | 2% | -9% | ?
